The entries come from a sample that favours hits as a whole.
MARV entry inh – inhibitors of Marburg virus binding or cell entry | 300,000 tested, 1.8% active | Marburg virus pseudotyped entry inhibition, cell reporter | Potency, µM (titrated, usually from 37.8 µM), for inactives: at the top dose activity change, negative = inhibition, most hits filed as inhibitors | AID 540276; calls by dose curve; tested in HEK293 cells; note: potency is the fitted concentration of half-maximal effect; % is set by controls: 0 for no effect and ±100 for the full control effect
LASV entry inh – Lassa virus entry inhibition; Lassa virus pseudotype entry inhibition, cell reporter; Potency, µM (titrated, usually from 37.9 µM), for the others: at the top dose activity change, negative = inhibition, usual class: inhibitors; 300,000 tested, 1.2% active; AID 540256; calls by dose curve; tested in HEK293 cells; note: potency is the fitted concentration of half-maximal effect; % is set by controls: 0 for no effect and ±100 for the full control effect; nearly all actives have a fitted effect of over 50% in size
VACV mCherry inh – inhibitors of vaccinia virus infection (mCherry reporter signal) | 310,000 tested, 0.63% active | Vaccinia virus mCherry reporter infection, fluorescence | Potency, µM (titrated, usually from 36.5 µM), for inactives: at the top dose activity change, negative = inhibition, hits mostly inhibitors; calls by dose curve; tested in A549 cells; note: potency is the fitted concentration of half-maximal effect; % is set by controls: 0 for no effect and ±100 for the full control effect; nearly all actives have a fitted effect of over 35% in size
VACV Venus inh – vaccinia inhibition (Venus reporter); Vaccinia virus Venus reporter expression, fluorescence; Potency, µM (top dose mostly 36.5 µM), for inactives: at the highest dose activity change, negative = inhibition, usual class: inhibitors; 330,000 tested, 0.46% active; AID 720580; calls by dose curve; tested in A549 cells; note: potency is the fitted concentration of half-maximal effect; % is set by controls: 0 for no effect and ±100 for the full control effect; nearly all actives have a fitted effect of over 30% in size
Shiga toxin inh – Shiga toxin inhibition | inhibition, % at 38.7 µM | 290,000 tested, 9.2% active | Vero cells, Shiga toxin protein synthesis inhibition reporter | AID 2315; in the data active = inhibition mostly above about 28%, no sharp cut-off; inactive = mostly below about 43%; note: 0% is about no effect
CHX counter – affects cycloheximide protein synthesis inhibition readout, counter-screen. max response, %. cell reporter, cycloheximide protein synthesis inhibition counterscreen. 300,000 tested, 12% active; in the data active = max response mostly above about 13%, no sharp cut-off; inactive = mostly below about 14%; note: read at 38.3 µM for the half of the compounds with a filed dose; 0% is about no effect
An asterisk follows results filed as active; i = inactive; u = inconclusive; x = no result shown; [ ] = remark or other dose.

SMILES | MARV entry inh | LASV entry inh | VACV mCherry inh | VACV Venus inh | Shiga toxin inh | CHX counter
CCOCCCNc1nc2c(S(=O)(=O)c3ccc(CC)cc3)nnn2c2ccc(Cl)cc12 | 4%[46.1 µM] | x | -12% | -13% | x | x
CC(C)(C)c1ccc2c(c1)OC(C(=O)N/N=C\c1ccc(-c3cccc(C(=O)O)c3)o1)CO2 (stereo not given) | u | 11%[46.1 µM] | -10% | 4% | 148* | 70*
Cn1c(N)c(C(=O)c2cc(-c3ccncc3)nc3ccccc23)c(=O)n(C)c1=O | -2% | 0% | i | -7% | -8 | 4
Cc1cc(N2CCC(C(=O)Nc3ccccc3Cl)CC2)n2nc(C)c(-c3ccc(Cl)cc3)c2n1 | -1%[46.1 µM] | -1%[46.1 µM] | 2% | -3% | x | x
Cc1cccc(Cc2nnc(CCC(=O)N3CCCCC3c3nccs3)o2)c1 (stereo not given) | 2%[46.1 µM] | -1%[46.1 µM] | -5% | -17% | 16 | 6
CC(=O)N1CCCc2cc(S(=O)(=O)N3CCC(C(=O)NCc4ccccc4)CC3)ccc21 | x | u | -3% | 0% | x | x
O=C(O/N=C1\CCCc2ccccc21)C1CC1 | 1% | -1% | i | 6% | -8 | -1
COC(=O)c1ccc(NC(=O)c2ccc3nccnc3c2)cc1 | -3%[46.1 µM] | 0%[46.1 µM] | -13% | -2% | 43 | 11
COc1ccc(S(=O)(=O)Nc2cc3c4c(oc3c3ccccc23)CCCC4=O)cc1 | u | 7.1µM* | u | u | -11 | 6
CCOc1ccc(-c2ccc(SC)nn2)cc1 | 1.3µM* | 2.8µM* | -8% | -1% | -17 | -9
CC(=NCc1ccncc1)C1=C(O)c2ccccc2C1=O | 1% | x | x | x | 76* | 18*
O=C(NCCCn1ccnc1)c1cc2c(ccc3ccccc32)o1 | 6%[46.1 µM] | 7% | -2% | -15% | 68 | 31*
O=C1NC[C@H](CCCCN2CCN(Cc3ccccc3)C(=O)C2=O)N(CCc2ccc(O)cc2)C1=O | x | x | 1% | 13% | x | x
CCCCCOc1ccc(Br)cc1/C(C)=N/NC1=NCCN1 | 10µM* | u | u | 13µM* | -10 | -5
O=C(OCC(=O)N1CCOCC1)c1ccc2c(c1)OCCO2 | -2%[46.1 µM] | 5% | -4% | -1% | 25 | 22
c1cncc(OC2CCN(Cc3ccc4c(c3)CN(Cc3ccc5c(c3)CCO5)CCO4)CC2)c1 | x | x | -19% | -4% | x | x
Cc1ccc(CS/C(Nc2ccccc2C)=C(\C#N)C(=O)NCc2ccco2)c(C)c1 | u | 3.7µM* | x | x | 91* | 66*
COc1cccc(CN2CCC(n3cc(C(=O)NC4CCCC4)nn3)CC2)c1O | x | x | -4% | -1% | x | x
CCS(=O)(=O)Nc1ccc(C2=NN(C(=O)c3ccco3)C(c3ccc(C)cc3)C2)cc1 (stereo not given) | u | 16µM* | x | x | -17 | 13
O=C(Nc1cnn(C23CC4CC(CC(C4)C2)C3)c1)c1cnn2cccnc12 | -10% | u | -28% | -14% | 90* | 64*
CCn1c(SC(C)C(=O)Nc2nccs2)nnc1-c1ccncc1 (stereo not given) | 6% | -8% | -6% | -8% | -20 | -2
Cc1sc2ncnc(N3CCC(C(=O)Nc4ccc(Br)cc4Br)CC3)c2c1C | 11µM* | u | -8% | -9% | x | x
C/C(=N/NS(=O)(=O)c1ccc(Br)cc1)c1ccc(NC(=O)c2ccc(C)o2)cc1 | u | -1% | -13% | -15% | 78* | 48*
Cc1cc2c(cc1C)N[C@]1(C[C@H]3CCC(=O)N4CC[C@@H](C1)[C@@H]34)C(=Nc1ccccc1C)N2 | x | x | -15% | 1% | x | x
Cn1c(/C(C#N)=C(\O)c2cccc(F)c2)nc2ccccc21 | 15% | u | -29% | -24% | -9 | 2
SMILES | MARV entry inh | LASV entry inh | VACV mCherry inh | VACV Venus inh | Shiga toxin inh | CHX counter
O=C(CSc1n[nH]c(-c2ccncc2)n1)Nc1ccccc1Cl | 17%[46.1 µM] | -16% | i | -3% | x | x
O=[N+]([O-])c1ccc2nc(-c3cccnc3)[nH]c2c1 | 19% | 29% | i | -3% | 60 | 21*
COc1ccc(S(=O)(=O)NCCS(=O)(=O)N2CCN(c3ccccc3F)CC2)cc1 | x | u | i | -15% | x | x
COc1ccc(-n2ncc(C(C)NS(=O)(=O)c3cc(C)sc3C)c2C)cc1 (stereo not given) | x | x | u | -23% | x | x
Cc1nn(Cc2c(F)c(F)c(F)c(F)c2F)c(C)c1NC(=O)c1ccc(COc2cc(Cl)ccc2Cl)cc1 | -6% | -22% | x | x | 109* | 54*
CCN(CC)S(=O)(=O)c1ccc2oc(SCC(=O)Nc3cc(C)on3)nc2c1 | u | u | 10µM* | u | x | x
COc1ccc(C(=O)Nc2ccc(NC(=O)C3CCCCC3)nc2)cc1 | -9%[46.1 µM] | -1% | 4% | -9% | 13 | 6
N#C/C(=C/c1ccc(-c2ccc(S(N)(=O)=O)cc2)o1)c1nc2ccccc2s1 | u | u | -15% | 314% | -3 | -2
CN(C)C(=O)CCc1nc(-c2ccc(C(C)(C)C)cc2)no1 | u | u | x | u | 123* | 44*
COc1ccc(C(=O)Nc2ccccc2C(=O)N2CCCCCC2)cc1 | -8% | 2% | i | 2% | 24 | -2

Compound activity from PubChem BioAssay.
